Assay [1] is described as follows: Nuclear factor erythroid 2-related factor 2/antioxidant responsive element (Nrf2/ARE) small molecule agonists: qHTS cell viability counter screen in human keratinocytes (AID 1919968; active = well fitted curve in the direction sought with a large enough effect in the repeat runs; an effect the other way counts as inactive or inconclusive; also: nearly all actives have a fitted effect of over 55% in size). Put shortly:
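Viability counter-screen: KeratinoSens reporter cells, DMSO-delivered compounds, 23 h at 37 C, CellTiter-Fluor fluorescence.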
In general terms: qHTS replaces the single test concentration by a dilution series.

The nature of assay [2]: Nuclear factor erythroid 2-related factor 2/antioxidant responsive element (Nrf2/ARE) small molecule agonists: luciferase reporter gene qHTS assay in human keratinocytes (AID 1919969). Also: nearly all actives have a fitted effect of over 35% in size. Also: potency is read from the fitted curve at half-maximal effect.
The target of assay [3] is Gonadotropin-releasing hormone receptor (Homo sapiens) (UniProt P30968). The assay can be described thus: Human gonadotropin-releasing hormone receptor (GnRHR) small molecule agonists, calcium flux assay in GnRHR-HEK293 cells (AID 1920063). Also: nearly all actives have a fitted effect of over 35% in size. In a few lines: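 Tox21-format agonist screen using human GnRHR-expressing HEK293 cells and a fluorescent calcium dye; kinetic 3-min fluorescence reading after compound addition, 15-point concentration series run in triplicate.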
Background: A change in cytosolic calcium serves as a functional read-out for many receptors and channels.

Assay [4] concerns the target KiSS-1 receptor (Homo sapiens) (UniProt Q969F8). The assay can be described thus: Human kisspeptin (KISS1R) small molecule agonists, calcium flux assay in KISS1R-HEK293 cells (AID 1920064; active = well fitted curve in the direction sought with a large enough effect in the repeat runs; an effect the other way counts as inactive or inconclusive). Put shortly: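 Intracellular calcium mobilization in KISS1R-HEK293 cells was recorded by fluorescence (Ex/Em 480/540) for 3 min following compound addition to cells pre-loaded 1 h with calcium dye.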

The nature of assay [5]: G protein-coupled receptor (GPCR) small molecule agonists, calcium flux assay: HEK293 wild type cell line counter screen (AID 1920065). In a few lines:
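In this agonist-mode screen, ATP is the positive control and DMSO the vehicle. Cells grow 18 h before a 1 h dye incubation at 37 C; signal is taken at Ex/Em 480/540 over 3 min.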

A short description of assay [6]: p53 small molecule agonists, cell-based qHTS assay with human liver microsomes (AID 1963577).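 Also: p53 response element beta-lactamase reporter cells with liver microsomes plus NADPH.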 Put shortly:
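16 h, 37 C exposure of p53RE-bla cells to compounds with human liver microsomes and NADPH (0.5 mg/mL final each); detection via LiveBLAzer mixture, 2 h dark at room temperature.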

Assay [7] is described as follows: p53 small molecule agonists, cell-based qHTS assay with rat liver microsomes (AID 1963578). Put shortly:
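With rat liver microsomes and NADPH present (0.5 mg/mL final each), p53RE-bla cells are treated with compound for 16 h at 37 C. LiveBLAzer detection mixture is then applied for 2 h at room temperature in the dark.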

Assay [8] in a line: p53 small molecule agonists, cell-based qHTS assay with human liver microsomes: qHTS cell viability counter screen (AID 1963579). Also: nearly all actives have a fitted effect of over 45% in size. In a few lines:
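In this multiplexed counter screen, the reporter plates were subsequently treated with CellTiter-Glo so that cell viability, reflected by luminescence, could be recorded for p53RE-bla cells dosed 16 h with compounds under microsomal activation (HLM and NADPH).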

Assay [9] can be described thus: p53 small molecule agonists, cell-based qHTS assay with rat liver microsomes: qHTS cell viability counter screen (AID 1963580). Also: nearly all actives have a fitted effect of over 45% in size. In a few lines: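 p53RE-bla HCT-116 cells were exposed 16 h at 37 C to compounds with rat liver microsomes (0.5 mg/mL) and NADPH (0.5 mg/mL). Viability was measured in the same wells as ATP content by CellTiter-Glo luminescence.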
The nature of assay [10]: p53 small molecule agonists, cell-based qHTS assay: qHTS cell viability counter screen (AID 1963581). Also: nearly all actives have a fitted effect of over 45% in size. In a few lines:
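Compounds are pinned onto HCT-116 p53RE-bla cells and left 16 h at 37 C. Following the reporter FRET read, ATP is quantified by CellTiter-Glo luminescence after 30 min at room temperature.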

Assay [11] in a line: p53 small molecule agonists, cell-based qHTS assay (AID 1963582; active = well fitted activation curve with a large enough effect in the signal ratio in the repeat runs, not every such curve was filed as active; the % refers to the signal ratio). Put shortly:
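Agonist activity was scored from beta-lactamase FRET fluorescence in p53RE-bla cells treated 16 h at 37 C with compounds in DMSO, substrate incubation being 2 h at room temperature.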

The target of assay [12] is 5-hydroxytryptamine receptor 2A (Homo sapiens) (UniProt P28223). In words: 5-hydroxytryptamine receptor 2A (HTR2A) small molecule antagonists, cell-based qHTS assay (AID 1963586). Also: nearly all actives have a fitted effect of over 45% in size. Also: potency is read from the fitted curve at half-maximal effect. Put shortly:
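Antagonist-mode intracellular calcium assay: DOI (4 nM) added after 5 min compound pre-incubation at room temperature to dye-loaded HTR2A-CHO cells. Fluorescence followed for 3 min, sampled every second.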

The target is the same in assay [13]. The assay can be described thus: 5-hydroxytryptamine receptor 2A (HTR2A) small molecule agonists, cell-based qHTS assay (AID 1963587). Also: nearly all actives have a fitted effect of over 30% in size. In a few lines: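 CHO cells stably expressing human HTR2A, plated 18 h, loaded with calcium dye 1 h at 37 C. Agonist mode: compounds added and intracellular calcium fluorescence recorded kinetically for 2 min at 1 sec intervals.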

Assay [14] concerns the target Muscarinic acetylcholine receptor M1 (Homo sapiens) (UniProt P11229). In words: Cholinergic receptor muscarinic 1 (CHRM1) small molecule agonists, cell-based qHTS assay (AID 1963589). Also: nearly all actives have a fitted effect of over 35% in size. In a few lines:
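Stable CHRM1-CHO cells (human receptor) were incubated 18 h, dye-loaded for 1 h at 37 C and exposed to test compounds for agonist activity, with calcium-dependent fluorescence followed kinetically.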

The nature of assay [15]: cAMP Responsive Elements (CRE) small molecule antagonists, cell-based qHTS assay (AID 1963591; active = well fitted inhibition curve with a large enough effect in the signal ratio in the repeat runs, not every such curve was filed as active; the % refers to the signal ratio). In a few lines:
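qHTS in CRE-bla HEK 293T cells: compound in DMSO, then 0.25 uM NKH477 (final), 3 h at 37 °C/5% CO2; beta-lactamase FRET read-out after 2 h substrate incubation.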

The target of assay [16] is Beta-2 adrenergic receptor (Homo sapiens) (UniProt P07550). In words: Adrenergic beta2 receptor (ADRB2) small molecule antagonists, cell-based qHTS assay (AID 1963592). Also: series mostly up to about 92 µM; nearly all actives have a fitted effect of over 50% in size. Put shortly: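 Cells (CHO, stable ADRB2 overexpression) incubated 18-20hr at 37C; compounds added from DMSO; agonist mix (1nM isoproterenol, 100uM IBMX, 25uM Ro-20-1724) added; 0.5hr RT; d2-cAMP and anti-cAMP-cryptate added; 1hr RT; 665/615 nm read.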

For assay [17] the target is unchanged. The assay can be described thus: Adrenergic beta2 receptor (ADRB2) small molecule agonists, cell-based qHTS assay (AID 1963593).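 Also: CHO cells stably overexpressing human ADRB2.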 Put shortly: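 CHO cells stably over-expressing ADRB2 were plated overnight at 37C, then dosed with compounds plus a stimulation mix containing 100uM IBMX and 25uM Ro-20-1724 for 0.5hr at room temperature. cAMP was measured by HTRF competition, 1hr.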

The target in assay [18] is D(2) dopamine receptor (Homo sapiens) (UniProt P14416). In words: Dopamine D2 receptor (DRD2) small molecule agonists, cell-based qHTS assay (AID 1963594). Also: nearly all actives have a fitted effect of over 35% in size. In a few lines:
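HEK293 cells stably expressing human DRD2, pre-treated with PDE inhibitor Ro20-1724 (0.1 mM final) and compound 10 min at room temperature, then stimulated with NKH477 (200nM […]) for 30 min. cAMP read by HTRF (665/620 nm).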

Assay [19] shares this target. In words: Dopamine D2 receptor (DRD2) small molecule antagonists, cell-based qHTS assay (AID 1963595; active = well fitted inhibition curve with a large enough effect in the signal ratio in the repeat runs, with a control signal flat; the % refers to the signal ratio). Put shortly:
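In this cell-based antagonist screen, compounds act for 10 min at room temperature before a 30 min challenge with 12 nM quinpirole and 200 nM NKH477. cAMP is quantified by HTRF competition in DRD2-HEK293 cells containing 0.1 mM Ro20-1724.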

Assay [20] concerns the target Muscarinic acetylcholine receptor M1 (Homo sapiens) (UniProt P11229). In words: Cholinergic receptor muscarinic 1 (CHRM1) small molecule antagonists, cell-based qHTS assay (AID 1963588). Also: nearly all actives have a fitted effect of over 40% in size. In a few lines: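 CHRM1-CHO calcium-flux assay, antagonist mode. Cells were seeded 18 h, dye-loaded 1 h at 37 C and given compound for 5 min at RT, then acetylcholine was added at 50nM. FDSS fluorescence was read 3 min; 15 concentrations, three runs.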

Inconclusive results are not listed. The source made the active and inactive calls. Unless noted, calls follow the shape of the full dose curve.

Chain of Gonadotropin-releasing hormone receptor (Homo sapiens) (P30968 whole entry, looked up): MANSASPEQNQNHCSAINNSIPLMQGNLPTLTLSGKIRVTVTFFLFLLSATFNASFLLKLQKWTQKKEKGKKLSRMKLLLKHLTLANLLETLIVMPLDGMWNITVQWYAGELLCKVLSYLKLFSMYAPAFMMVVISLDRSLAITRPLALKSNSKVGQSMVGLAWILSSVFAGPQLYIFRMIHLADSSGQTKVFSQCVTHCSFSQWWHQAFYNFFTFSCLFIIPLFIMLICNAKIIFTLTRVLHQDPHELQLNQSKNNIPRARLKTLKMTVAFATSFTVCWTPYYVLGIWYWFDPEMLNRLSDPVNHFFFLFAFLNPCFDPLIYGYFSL
Chain of 5-hydroxytryptamine receptor 2A (Homo sapiens) (P28223 whole entry, looked up): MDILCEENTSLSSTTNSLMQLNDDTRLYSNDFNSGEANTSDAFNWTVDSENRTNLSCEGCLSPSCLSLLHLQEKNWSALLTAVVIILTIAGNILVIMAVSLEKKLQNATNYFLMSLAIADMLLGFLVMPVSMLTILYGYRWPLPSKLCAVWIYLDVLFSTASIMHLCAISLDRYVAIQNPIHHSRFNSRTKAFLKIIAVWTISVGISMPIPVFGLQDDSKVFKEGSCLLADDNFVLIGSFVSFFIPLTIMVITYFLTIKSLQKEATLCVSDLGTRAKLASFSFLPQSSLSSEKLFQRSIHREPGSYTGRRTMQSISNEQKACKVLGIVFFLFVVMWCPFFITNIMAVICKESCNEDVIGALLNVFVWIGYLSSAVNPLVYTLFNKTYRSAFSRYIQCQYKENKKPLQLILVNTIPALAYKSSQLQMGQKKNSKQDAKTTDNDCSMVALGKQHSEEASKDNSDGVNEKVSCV
Chain of Beta-2 adrenergic receptor (Homo sapiens) (P07550 whole entry, looked up): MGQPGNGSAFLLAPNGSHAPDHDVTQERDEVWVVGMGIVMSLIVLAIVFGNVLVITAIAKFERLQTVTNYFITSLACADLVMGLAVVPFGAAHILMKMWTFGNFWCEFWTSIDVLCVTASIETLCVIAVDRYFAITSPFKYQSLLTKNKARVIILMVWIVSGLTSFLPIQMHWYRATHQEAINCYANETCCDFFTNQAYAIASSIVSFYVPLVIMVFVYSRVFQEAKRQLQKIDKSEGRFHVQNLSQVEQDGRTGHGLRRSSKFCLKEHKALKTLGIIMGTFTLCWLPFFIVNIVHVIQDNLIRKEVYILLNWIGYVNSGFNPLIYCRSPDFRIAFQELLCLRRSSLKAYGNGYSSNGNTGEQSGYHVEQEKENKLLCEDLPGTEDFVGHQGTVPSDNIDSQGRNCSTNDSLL
Chain of D(2) dopamine receptor (Homo sapiens) (P14416 whole entry, looked up): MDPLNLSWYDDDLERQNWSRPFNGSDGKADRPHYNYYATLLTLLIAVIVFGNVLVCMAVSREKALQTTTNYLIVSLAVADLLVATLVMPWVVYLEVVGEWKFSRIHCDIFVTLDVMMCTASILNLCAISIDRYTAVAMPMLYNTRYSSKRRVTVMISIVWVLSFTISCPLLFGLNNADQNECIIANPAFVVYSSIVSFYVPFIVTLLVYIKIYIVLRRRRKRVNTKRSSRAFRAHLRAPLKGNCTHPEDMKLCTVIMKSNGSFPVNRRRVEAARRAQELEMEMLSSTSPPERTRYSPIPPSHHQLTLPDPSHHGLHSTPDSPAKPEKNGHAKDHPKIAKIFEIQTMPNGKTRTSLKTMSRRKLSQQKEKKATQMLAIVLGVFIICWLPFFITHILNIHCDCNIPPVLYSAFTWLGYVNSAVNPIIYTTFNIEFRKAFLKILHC
Chain of KiSS-1 receptor (Homo sapiens) (Q969F8 whole entry, looked up): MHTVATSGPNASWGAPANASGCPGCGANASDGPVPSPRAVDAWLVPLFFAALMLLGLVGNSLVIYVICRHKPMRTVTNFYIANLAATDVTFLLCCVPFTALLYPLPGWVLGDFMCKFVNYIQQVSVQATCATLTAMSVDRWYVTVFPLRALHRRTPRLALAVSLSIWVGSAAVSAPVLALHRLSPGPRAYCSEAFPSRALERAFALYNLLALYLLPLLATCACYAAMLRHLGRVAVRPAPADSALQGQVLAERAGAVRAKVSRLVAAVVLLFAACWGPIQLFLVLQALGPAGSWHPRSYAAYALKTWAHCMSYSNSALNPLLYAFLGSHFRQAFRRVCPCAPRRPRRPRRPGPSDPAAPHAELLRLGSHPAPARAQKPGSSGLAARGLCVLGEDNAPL
Chain of Muscarinic acetylcholine receptor M1 (Homo sapiens) (P11229 whole entry, looked up): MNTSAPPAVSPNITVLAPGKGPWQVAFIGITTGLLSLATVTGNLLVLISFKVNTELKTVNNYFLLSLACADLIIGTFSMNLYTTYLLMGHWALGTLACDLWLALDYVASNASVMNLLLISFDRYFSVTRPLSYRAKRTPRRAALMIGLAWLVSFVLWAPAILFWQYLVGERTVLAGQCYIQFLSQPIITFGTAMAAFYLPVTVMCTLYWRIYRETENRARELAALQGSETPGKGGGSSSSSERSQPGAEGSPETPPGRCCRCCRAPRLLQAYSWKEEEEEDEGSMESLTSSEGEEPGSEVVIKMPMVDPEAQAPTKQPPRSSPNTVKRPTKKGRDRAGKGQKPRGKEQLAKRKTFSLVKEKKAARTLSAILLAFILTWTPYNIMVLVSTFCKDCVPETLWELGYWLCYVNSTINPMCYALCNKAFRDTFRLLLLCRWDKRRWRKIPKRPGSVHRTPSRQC

For `CC(=O)N[C@H]1[C@H]([C@H](O)[C@H](O)CO)OC(C(=O)O)=C[C@@H]1N=C(N)N`, the Potency result in assay [1], in [2], in assay [3], in assay [4], in [5] and in [6] was “inactive” throughout. In addition, the Potency entry in [7], in [8], in assay [9], in assay [10], in assay [11] and in assay [12] was “inactive” throughout. Besides, the Potency result in assay [13], in [14], in [15], in [16], in assay [17] and in assay [18] was “inactive” throughout. In addition, the Potency result in assay [19] is “inactive”.
In the case of `C[C@@H]1CCC[C@H](C)N1`, the Potency entry in assay [1], in assay [2], in [3], in [4], in assay [5] and in assay [6] was “inactive” each time. Moreover, the Potency entry in assay [7], in [8], in [9], in assay [10], in assay [11] and in assay [12] was “inactive” throughout. Besides, the Potency result in assay [13], in assay [20], in [15], in assay [16], in [18] and in assay [19] was “inactive” in each case.
Consider `C=CCCC(=O)/C=C/C1C(C)=CCCC1(C)C` (centres undefined), for which the Potency entry in assay [1], in [3], in assay [4], in assay [5], in [6] and in [7] was “inactive” throughout. Also, the Potency result in [8], in assay [9], in assay [10], in assay [11], in assay [12] and in assay [13] was “inactive” each time. Moreover, the Potency result in assay [14], in assay [15], in assay [16], in assay [17], in [18] and in assay [19] was “inactive” in each case. Also, the Potency in assay [2] is 54.5 µM (active).
Take `N#CC1(O)CCCCC1`: the Potency entry in assay [1], in [3], in assay [4], in [5], in assay [6] and in assay [7] was “inactive” each time. Further, the Potency result in [8], in [9], in assay [10], in [11], in assay [12] and in assay [13] was “inactive” each time. The Potency entry in assay [14], in assay [15], in assay [16], in assay [17] and in [18] was “inactive” in each case. Moreover, the Potency in assay [2] is 61.6 µM (active).
For `CCCCCCCC(=O)N(C)C`, the Potency entry in assay [1], in [2], in assay [3], in assay [4], in [5] and in [6] was “inactive” in each case. Besides, the Potency entry in assay [7], in assay [8], in assay [9], in assay [10], in assay [11] and in assay [12] was “inactive” in each case. Also, the Potency result in [13], in assay [20], in assay [15], in assay [16], in assay [17] and in assay [18] was “inactive” throughout. For the same compound, the Potency result in [19] is “inactive”.
With `CCN1CCC[C@H]1CNC(=O)c1c(O)c(Cl)cc(Cl)c1OC`, the Potency result in [1], in [2], in assay [3], in assay [4], in assay [5] and in assay [6] was “inactive” each time. Moreover, the Potency entry in assay [7], in [8], in assay [9], in [10], in [11] and in [13] was “inactive” throughout. In addition, the Potency result in [14], in [15], in assay [16] and in assay [18] was “inactive” each time. In addition, the Potency in [12] is 18.3 µM (active).
On to `CC1(C)CO[C@@H](CC(=O)O)CN1`, for which the Potency entry in assay [1], in assay [2], in assay [3], in assay [4], in assay [5] and in [6] was “inactive” each time. In addition, the Potency entry in assay [7], in [8], in assay [9], in assay [10], in [11] and in assay [12] was “inactive” in each case. Further, the Potency result in [13], in [20], in assay [15], in assay [16], in assay [17] and in assay [18] was “inactive” throughout. Moreover, the Potency result in [19] is “inactive”.
